Measured values from the supplement of paper PMC4466140.

Assays:
Assay in all cases: SPOT peptide array binding signal intensity (averaged, normalized) (arbitrary units (background-subtracted, floor 0; scale differs between SH3 domains)); higher = stronger binding of the SH3 domain to the peptide
[1] = molecular target: AgAbp1
Protocol: (§1)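 GST-tagged SH3 domains from S. cerevisiae (Sc), A. gossypii (Ag), C. albicans (Ca) and S. pombe (Sp) were incubated at 10 ug/ml overnight at 4 C on cellulose SPOT membranes carrying 292 synthetic 15-mer peptides mined from the S. cerevisiae proteome (cysteines replaced by serines). Binding was detected with anti-GST antibody, HRP secondary and chemiluminescence, quantified with Genespotter, and reported as normalized spot intensities averaged over biological replicates.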

[2] = molecular target: AgBbc1
Protocol: as §1

[3] = molecular target: AgBem1-D1
Protocol: as §1

[4] = molecular target: AgBzz1-D1
Protocol: as §1

[5] = molecular target: AgBzz1-D2
Protocol: as §1

[6] = molecular target: AgCyk3
Protocol: as §1

[7] = molecular target: AgFus1
Protocol: as §1

[8] = molecular target: AgHof1
Protocol: as §1

[9] = molecular target: AgHse1
Protocol: as §1

[10] = molecular target: AgLsb1
Protocol: as §1

[11] = molecular target: AgLsb4
Protocol: as §1

[12] = molecular target: AgMyo5
Protocol: as §1

[13] = molecular target: AgNbp2
Protocol: as §1

[14] = molecular target: AgRvs167
Protocol: as §1

[15] = molecular target: AgSho1
Protocol: as §1

[16] = molecular target: AgSla1-D1-D2
Protocol: as §1

[17] = molecular target: AgSla1-D3
Protocol: as §1

[18] = molecular target: CaAbp1-D1
Protocol: as §1

[19] = molecular target: CaAbp1-D2
Protocol: as §1

[20] = molecular target: CaBbc1
Protocol: as §1

[21] = molecular target: CaBem1-D1
Protocol: as §1

[22] = molecular target: CaBzz1-D1
Protocol: as §1

[23] = molecular target: CaBzz1-D2
Protocol: as §1

[24] = molecular target: CaCyk3
Protocol: as §1

[25] = molecular target: CaFus1
Protocol: as §1

[26] = molecular target: CaHof1
Protocol: as §1

[27] = molecular target: CaHse1
Protocol: as §1

[28] = molecular target: CaLsb1
Protocol: as §1

[29] = molecular target: CaLsb4
Protocol: as §1

[30] = molecular target: CaMyo5
Protocol: as §1

[31] = molecular target: CaNbp2
Protocol: as §1

[32] = molecular target: CaRvs167
Protocol: as §1

[33] = molecular target: CaRvs167-3
Protocol: as §1

[34] = molecular target: CaSho1
Protocol: as §1

[35] = molecular target: CaSla1-D1-D2
Protocol: as §1

[36] = molecular target: CaSla1-D3
Protocol: as §1

[37] = molecular target: ScAbp1
Protocol: as §1

[38] = molecular target: ScBbc1
Protocol: as §1

[39] = molecular target: ScBem1-D1
Protocol: as §1

[40] = molecular target: ScBzz1-D1
Protocol: as §1

[41] = molecular target: ScBzz1-D2
Protocol: as §1

[42] = molecular target: ScCyk3
Protocol: as §1

[43] = molecular target: ScFus1
Protocol: as §1

[44] = molecular target: ScHof1
Protocol: as §1

[45] = molecular target: ScHse1
Protocol: as §1

[46] = molecular target: ScLsb1
Protocol: as §1

[47] = molecular target: ScLsb2
Protocol: as §1

[48] = molecular target: ScLsb3
Protocol: as §1

[49] = molecular target: ScLsb4
Protocol: as §1

[50] = molecular target: ScMyo3
Protocol: as §1

[51] = molecular target: ScMyo5
Protocol: as §1

[52] = molecular target: ScNbp2
Protocol: as §1

[53] = molecular target: ScPex13
Protocol: as §1

[54] = molecular target: ScRvs167
Protocol: as §1

[55] = molecular target: ScSho1
Protocol: as §1

[56] = molecular target: ScSla1-D1-D2
Protocol: as §1

[57] = molecular target: ScSla1-D3
Protocol: as §1

[58] = molecular target: SpAbp1-D1
Protocol: as §1

[59] = molecular target: SpBbc1
Protocol: as §1

[60] = molecular target: SpBzz1-D1
Protocol: as §1

[61] = molecular target: SpBzz1-D2
Protocol: as §1

[62] = molecular target: SpCyk3
Protocol: as §1

[63] = molecular target: SpHof1
Protocol: as §1

[64] = molecular target: SpHof1-2
Protocol: as §1

[65] = molecular target: SpHof1-3
Protocol: as §1

[66] = molecular target: SpHse1
Protocol: as §1

[67] = molecular target: SpLsb1
Protocol: as §1

[68] = molecular target: SpLsb4
Protocol: as §1

[69] = molecular target: SpMyo1
Protocol: as §1

[70] = molecular target: SpNbp2
Protocol: as §1

[71] = molecular target: SpPex13
Protocol: as §1

[72] = molecular target: SpRvs167
Protocol: as §1

[73] = molecular target: SpSla1-D1-D2
Protocol: as §1

[74] = molecular target: SpSla1-D3
Protocol: as §1

B1: unnamed (peptide)
chain: RLPAPPPPPRRGPAP
- SPOT peptide array binding signal intensity [1]: 51.5
- SPOT peptide array binding signal intensity [2]: 909
- SPOT peptide array binding signal intensity [3]: 140
- SPOT peptide array binding signal intensity [4]: 624
- SPOT peptide array binding signal intensity [5]: 154
- SPOT peptide array binding signal intensity [6]: 3
- SPOT peptide array binding signal intensity [7]: 6
- SPOT peptide array binding signal intensity [8]: 112
- SPOT peptide array binding signal intensity [9]: 28.5
- SPOT peptide array binding signal intensity [10]: 5.25
- SPOT peptide array binding signal intensity [11]: 412
- SPOT peptide array binding signal intensity [12]: 550
- SPOT peptide array binding signal intensity [13]: 7.5
- SPOT peptide array binding signal intensity [14]: 123
- SPOT peptide array binding signal intensity [15]: 4
- SPOT peptide array binding signal intensity [16]: 5
- SPOT peptide array binding signal intensity [17]: 10
- SPOT peptide array binding signal intensity [18]: 150
- SPOT peptide array binding signal intensity [19]: 17
- SPOT peptide array binding signal intensity [20]: 770
- SPOT peptide array binding signal intensity [21]: 1820
- SPOT peptide array binding signal intensity [22]: 3030
- SPOT peptide array binding signal intensity [23]: 1540
- SPOT peptide array binding signal intensity [24]: 326
- SPOT peptide array binding signal intensity [25]: 26.5
- SPOT peptide array binding signal intensity [26]: 39
- SPOT peptide array binding signal intensity [27]: 5.25
- SPOT peptide array binding signal intensity [28]: ≤ 0
- SPOT peptide array binding signal intensity [29]: 560
- SPOT peptide array binding signal intensity [30]: 19.5

B2: unnamed (peptide)
chain: NRLRKRLNLPSEISI
- SPOT peptide array binding signal intensity [1]: 52
- SPOT peptide array binding signal intensity [2]: 2
- SPOT peptide array binding signal intensity [3]: 126
- SPOT peptide array binding signal intensity [4]: 7
- SPOT peptide array binding signal intensity [5]: 9
- SPOT peptide array binding signal intensity [6]: 1
- SPOT peptide array binding signal intensity [7]: 444
- SPOT peptide array binding signal intensity [8]: 45.2
- SPOT peptide array binding signal intensity [9]: 2040
- SPOT peptide array binding signal intensity [10]: 36.2
- SPOT peptide array binding signal intensity [11]: 21.5
- SPOT peptide array binding signal intensity [12]: ≤ 0
- SPOT peptide array binding signal intensity [13]: 74
- SPOT peptide array binding signal intensity [14]: 4.67
- SPOT peptide array binding signal intensity [15]: 26.5
- SPOT peptide array binding signal intensity [16]: 33
- SPOT peptide array binding signal intensity [17]: 5.5
- SPOT peptide array binding signal intensity [18]: 649
- SPOT peptide array binding signal intensity [19]: 307
- SPOT peptide array binding signal intensity [20]: 9.75
- SPOT peptide array binding signal intensity [21]: 2
- SPOT peptide array binding signal intensity [22]: 10
- SPOT peptide array binding signal intensity [23]: 18.2
- SPOT peptide array binding signal intensity [24]: 4
- SPOT peptide array binding signal intensity [25]: 1980
- SPOT peptide array binding signal intensity [26]: ≤ 0
- SPOT peptide array binding signal intensity [27]: 95.2
- SPOT peptide array binding signal intensity [28]: 5.5
- SPOT peptide array binding signal intensity [29]: 14
- SPOT peptide array binding signal intensity [30]: 4.5
- SPOT peptide array binding signal intensity [31]: 286
- SPOT peptide array binding signal intensity [32]: 6.83
- SPOT peptide array binding signal intensity [33]: 48.8
- SPOT peptide array binding signal intensity [34]: 353
- SPOT peptide array binding signal intensity [35]: 16
- SPOT peptide array binding signal intensity [36]: 3
- SPOT peptide array binding signal intensity [37]: 191
- SPOT peptide array binding signal intensity [38]: 2.5
- SPOT peptide array binding signal intensity [39]: 61
- SPOT peptide array binding signal intensity [40]: 21
- SPOT peptide array binding signal intensity [41]: 5.5
- SPOT peptide array binding signal intensity [42]: 140
- SPOT peptide array binding signal intensity [43]: 524
- SPOT peptide array binding signal intensity [44]: 2.5
- SPOT peptide array binding signal intensity [45]: 2410
- SPOT peptide array binding signal intensity [46]: 22.5
- SPOT peptide array binding signal intensity [47]: ≤ 0
- SPOT peptide array binding signal intensity [48]: 57
- SPOT peptide array binding signal intensity [49]: 7
- SPOT peptide array binding signal intensity [50]: ≤ 0
- SPOT peptide array binding signal intensity [51]: 2.5
- SPOT peptide array binding signal intensity [52]: 70
- SPOT peptide array binding signal intensity [53]: 0.5
- SPOT peptide array binding signal intensity [54]: 2.5
- SPOT peptide array binding signal intensity [55]: 662
- SPOT peptide array binding signal intensity [56]: 19.5
- SPOT peptide array binding signal intensity [57]: 12.5
- SPOT peptide array binding signal intensity [58]: 293
- SPOT peptide array binding signal intensity [59]: 6
- SPOT peptide array binding signal intensity [60]: 11
- SPOT peptide array binding signal intensity [61]: 1.5
- SPOT peptide array binding signal intensity [62]: ≤ 0
- SPOT peptide array binding signal intensity [63]: 60
- SPOT peptide array binding signal intensity [64]: 7
- SPOT peptide array binding signal intensity [65]: 708
- SPOT peptide array binding signal intensity [66]: 2460
- SPOT peptide array binding signal intensity [67]: 96.8
- SPOT peptide array binding signal intensity [68]: 29
- SPOT peptide array binding signal intensity [69]: 5
- SPOT peptide array binding signal intensity [70]: 71
- SPOT peptide array binding signal intensity [71]: 7.5
- SPOT peptide array binding signal intensity [72]: 2.33
- SPOT peptide array binding signal intensity [73]: ≤ 0
- SPOT peptide array binding signal intensity [74]: 3
